Only some compounds are listed: those with a hit (about 11% of all), similar ones and a draw of the others.
L3MBTL1 inh: qHTS Assay for the Inhibitors of L3MBTL1; actives 0.66% (n = 230,000); Potency, µM (top dose mostly 57.1 µM), for inactives: at the top dose activity, negative = inhibition, actives largely listed as inhibitors; AlphaScreen L3MBTL1–H3K9me1 peptide binding; Lethal(3)malignant brain tumor-like protein 1 (Homo sapiens), Q9Y468; further: potency means the concentration at half of the fitted maximal effect; on the % scale 0 is the no-effect control and ±100 the full control effect; nearly all actives have a fitted effect of over 60% in size
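Displacement of a biotinylated histone H3(1-15) peptide monomethylated at Lys9 (75 nM) from L3MBTL1 (50 nM) was measured by AlphaScreen after a 30 min room-temperature compound incubation; cefsulodin titration served as intraplate control.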
JMJD2A Tudor inh: qHTS Assay for Inhibitors of JMJD2A-Tudor Domain. AlphaScreen JMJD2A-Tudor / H3K4me3 peptide binding. Potency, µM (series often up to 114 µM), for inactives: top-dose activity change, negative = inhibition, actives largely listed as inhibitors. actives 4.4% (n = 390,000). AID 504339, 2011; further: potency means the concentration at half of the fitted maximal effect; on the % scale 0 is the no-effect control and ±100 the full control effect; nearly all actives have a fitted effect of over 50% in size
BAZ2B block: qHTS Assay for Inhibitors of BAZ2B; Bromodomain adjacent to zinc finger domain protein 2B (Homo sapiens), Q9UIF8; AlphaScreen BAZ2B-H3K14Ac peptide displacement; Potency, µM (series often up to 114 µM), for the others: top-dose activity change, negative = inhibition, hits mostly inhibitors; actives 4.4% (n = 360,000); AID 504333, 2011; further: potency means the concentration at half of the fitted maximal effect; on the % scale 0 is the no-effect control and ±100 the full control effect; nearly all actives have a fitted effect of over 60% in size
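Multi-concentration screen (max 110 uM) measuring displacement of acetylated histone H3 peptide from BAZ2B by AlphaScreen, using 50 nM protein, 50 nM peptide and 10 ug/mL streptavidin donor plus Ni-chelate acceptor beads.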
HP1b chromo inh: HTS for Inhibitors of HP1-beta Chromodomain Interactions with Methylated Histone Tails; actives 0.56% (n = 390,000); Chromobox protein homolog 1 (Homo sapiens), P83916; AlphaScreen HP1-beta / biotin-H3K9me3 peptide binding; Potency, µM (top dose mostly 114 µM), without a hit: top-dose activity change, negative = inhibition, usual class: inhibitors; further: potency means the concentration at half of the fitted maximal effect; nearly all actives have a fitted effect of over 70% in size
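Compound inhibition of the preformed complex between 50 nM HP1-beta and 50 nM biotinylated H3K9me3 peptide was read by AlphaScreen. Buffer was PBS pH 7.4 with 0.01% Tween-20. Incubations ran 30 min at room temperature, with 10 ug/mL donor/acceptor beads.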
G9a inh: qHTS Assay for Inhibitors of Histone Lysine Methyltransferase G9a; AID 504332, 2011; G9a H3K9 monomethylation, AlphaScreen, 2 h; Histone-lysine N-methyltransferase EHMT2 (Homo sapiens), Q96KQ7; Potency, µM (series often up to 102 µM), for the others: at the highest dose activity, negative = inhibition, hits mostly inhibitors; actives 8.8% (n = 350,000); further: potency means the concentration at half of the fitted maximal effect; on the % scale 0 is the no-effect control and ±100 the full control effect; nearly all actives have a fitted effect of over 75% in size
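Compounds were preincubated with 20 nM G9a for 15 min, after which biotinylated H3K9 peptide (500 nM) and SAM (20 uM) started a 2 h room-temperature reaction. Monomethylated product was quantified by antibody-based AlphaScreen chemiluminescence.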
PI5P4K alpha inh: qHTS for Inhibitors of phosphatidylinositol 5-phosphate 4-kinase (PI5P4K); AID 652105, 2013; actives 1.2% (n = 330,000); PI5P4Kalpha enzyme, ADP-Glo luminescence, 60 min; stronger effect = lower value; max response, %; active means max response of -50% or lower; inconclusive means between -30% and -50%; inactive means -30% or higher; further: value at the top dose of about 77 µM; on the % scale 0 is the no-effect control and ±100 the full control effect
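Reactions run in 0.038 M HEPES pH 7.4, 0.28 mM EGTA, 0.1% CHAPS and 5% DMSO, with PI5P4Kalpha, substrate, compound and 5 microM ATP final, one hour at room temperature. Readout is ADP-Glo luminescence.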
* marks the source's active call; other numbers are inactive results; ? = inconclusive; / = not tested or not shown; ! = not confirmed by another sample; [ ] = remark or other dose. Unless noted, the call rests on the fitted dose curve; in most records, active means well fitted inhibition curve with a large enough effect; inconclusive means small, poorly fitted or top-dose-only effect; inactive means no such curve, though single readings can be large or run the other way.

SMILES | L3MBTL1 inh | JMJD2A Tudor inh | BAZ2B block | HP1b chromo inh | G9a inh | PI5P4K alpha inh
COc1ccc(OC)c(Nc2c3ccccc3nc3ccccc23)c1 | / | 22.4µM* | 50.1µM* | ? | -16.5%[2.33 µM] | 4.4
O=C(c1ccco1)N1CCN(S(=O)(=O)c2ccc(Br)s2)CC1 | 4.3%[11.4 µM] | -16.3% | -11.7% | 3.8% | 12.6µM* | /
COc1ccccc1CN=Cc1[nH]c2ccc(Br)c(Cl)c2c1O | / | -10.1% | -27.8% | ? | ? | -7.6
CCOc1cccc(-c2cc(-c3n[nH]c(=S)n3CC)c3ccccc3n2)c1 | -3.5% | ? | ? | -16.0% | ? | /
COc1cccc(OCCn2c(-c3ccc(Cl)cc3)nc3ccccc3c2=O)c1 | / | 12.1% | 20.6% | 51.6% | -26.5%[59 µM] | /
CCCCCN1C(C(=O)c2ccccc2)=C(NC(=O)c2ccc(OC)cc2)c2ccccc2S1(=O)=O | / | -27.5% | -22.0% | 3.4% | -40.5%[59 µM] | /
CC(C)(C)OC(=O)NCCCNc1ncnc2ccc(-c3ccc4c(c3)OCO4)cc12 | / | -24.8% | / | / | / | /
CCCC(=O)Nc1ccc2c(c1)nc1n2CCN(C2CCCCC2)C1 | -9.4% | ? | -29.2% | -4.7% | 12.6µM* | -12.2
O=C(NC1CCCCC1)N1CCc2ccccc2C1 | -1.6% | -19.9% | -10.5% | -11.8% | 6.5% | 0.1
O=C(O)C(Cc1ccccc1)N1C(=O)/C(=C/c2cccc3ccccc23)SC1=S (centres undefined) | -3.3% | / | 56.2µM* | / | ? | /
Nc1nnc(SCC(=O)N2CCN(Cc3ccccc3)CC2)s1 | / | -4.9% | 2.9% | 20.1% | 44.7µM* | /
CCC1C(O)=C(c2ccccn2)C(=N)N1c1ccccc1 (centres undefined) | -4.2% | -20.8% | ? | 24.8% | 22.4µM* | /
COc1cc(/C=C2\SC(=S)N(Nc3ncc(C(F)(F)F)cc3Cl)C2=O)ccc1O | / | ? | 35.5µM* | ? | 39.8µM* | -21.8
CN(CC(=O)Nc1cccc(F)c1)C(=O)c1ccc(-c2cccc(C(F)(F)F)c2)o1 | 1.7% | -29.0% | -7.8% | 10.7% | 17.8µM* | 18.7
Cc1ccccc1CS(=O)(=O)c1nnc([C@H](Cc2ccccc2)NC(=O)OC(C)(C)C)o1 | / | -11.5% | 29.1% | 31.9% | 39.8µM* | /
CCCCN(C(=O)C(C)Oc1ccc(Cl)cc1)c1c(N)n(CCCC)c(=O)[nH]c1=O (centres undefined) | 6.6% | 3.6% | 10.6% | 9.8% | 50.1µM* | 2.1
CCN1CCCC1CNC(=O)c1ccc2c(c1)NC(=O)/C(=C\c1ccc(OC)c(OC)c1)S2 (centres undefined) | / | 28.2µM* | 25.1µM* | -17.0%[57 µM] | -8.8%[0.0925 µM] | -1.1
O=C(OCc1cc(=O)n2nc(C3CCCCC3)sc2n1)c1ccccc1Cl | / | -4.3% | 0.6% | 46.0% | 1.9%[59 µM] | /
Cc1ccc(O)c(CNc2ccccn2)c1 | 2.1% | -12.3% | -8.0% | 25.7% | -30.7% | -0.2
CCN(CC)Cc1cc(C(=O)O)c(-c2ccccc2)o1 | / | -5.8% | -37.8% | 49.2% | / | 3.3
Fc1ccc(NCc2nnc3n2CCCCC3)cc1Cl | / | -14.6% | 6.6% | 16.0%[57 µM] | 8.7%[59 µM] | /
COc1cc(OC)c(NC(=O)c2cc(C)nc3c2c(C)nn3-c2ccc(C)cc2)cc1Cl | / | -13.6% | 13.5%[57.1 µM] | 14.5% | 5.6%[59 µM] | /
Cc1cccc(-n2c(CNC(=O)c3cccc(F)c3)nnc2SCC(=O)Nc2ccccc2F)c1 | / | -16.2% | -16.0% | 15.8% | -24.3%[59 µM] | /
CN(Cc1ccccc1)C(=O)CSc1nc2ccsc2c(=O)n1-c1ccc(F)cc1 | / | -27.0% | -2.3% | 26.8% | -2.3%[59 µM] | /
O=C(Nc1cc(C(F)(F)F)ccc1Cl)C(Sc1cccc[n+]1[O-])c1ccccc1 (centres undefined) | 9.7% | ? | -8.8% | 5.7% | 8.91µM* | 1.8
SMILES | L3MBTL1 inh | JMJD2A Tudor inh | BAZ2B block | HP1b chromo inh | G9a inh | PI5P4K alpha inh
COc1cc(OC)c(N(C)C(=O)Nc2cn(CC(C)C)c(=O)c3ccccc23)cc1Cl | / | -12.6% | 4.5%[57.1 µM] | 17.1% | -6.0%[59 µM] | /
Cc1cnc(CNc2ncncc2-c2c(C)noc2C)cn1 | / | / | / | / | -41.5%[0.501 µM] | /
Cc1cc(OCC(=O)Nc2ccc(C(=O)OC3CCCCC3)cc2)ccc1Cl | / | -12.4% | 1.4% | 24.3% | -1.1%[59 µM] | /
COC(=O)CCCC1=CC2=C(c3ccccc3)C(=O)C(C)(OC(=O)C3CCCC3)C(=O)C2=CN1Cc1ccco1 (centres undefined) | / | ? | 70.8µM* | -5.7% | 1.2%[12.7 µM] | 4.5
COCCN=C1NC(=O)C(CC(=O)Nc2cccc(Cl)c2C)S1 (centres undefined) | 26.4% | -12.1% | 1.7% | 28.3% | 50.1µM* | -0.4
CN(c1cccc(NC(=O)Nc2cccc(Cl)c2)c1)S(C)(=O)=O | 10.5% | -14.0% | 0.6% | 22.2% | 11.5% | -0.3
Cc1ccc(C)c(N2CCN(C(=O)Cn3c(-c4cccs4)cc4ccccc43)CC2)c1 | / | -28.1% | -15.5% | 8.5% | -7.1%[59 µM] | /
COC(=O)C1Cc2c([nH]c3ccccc23)C(C)N1 (centres undefined) | -1.6% | ? | -5.3% | 4.8% | 20µM* | 0.2
Cc1cccc(NC(=O)c2cccc(N3CCCS3(=O)=O)c2)c1 | / | -1.0% | 2.0% | 35.7% | 2.4%[59 µM] | /
CCCn1c(=N)n(CC(=O)c2ccc([N+](=O)[O-])cc2)c2ccccc21 | -7.5% | -22.8% | 35.5µM* | 17.0% | 39.8µM* | -24.2
CCN=c1scc(-c2cccs2)n1/N=C/c1cc(OC)ccc1O | -6.8% | 39.8µM* | 12.6µM* | 14.1µM* | ? | 7.1
Cc1ccccc1C(=O)Nc1nnc(SCc2cc(=O)c3c(C)ccc(C)c3[nH]2)s1 | / | -31.5% | 56.2µM* | 19.6%[57 µM] | 7.7%[59 µM] | /
COc1ccccc1C(=O)NC(=S)NNC(=O)c1sc2ccccc2c1Cl | -15.1% | -19.3% | -4.0% | -24.2% | ? | -52.0*
COc1ccc(CC(=O)OCC(=O)NCc2ccco2)cc1OC | -1.7% | -6.2% | 7.8% | 36.6% | 50.1µM* | 1.5

Screening results deposited in PubChem by National Center for Advancing Translational Sciences (NCATS).
